Results taken from PubChem BioAssay (EPA / NIEHS).
The source made the active and inactive calls. The calls were made as follows: active = hit-call score of the fitted dose curve at least 0.9, where 1 is the maximum; inactive = score below 0.9.

Columns and labels:
[1] = ATG_E_Box_CIS: Attagene CIS-FACTORIAL HepG2 Assay for human Enhancer Box (E-box) (AID 2282936); settings: HepG2 E-box cis-reporter transcription, actives raise or lower the signal
How it was run: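 E-box-driven reporter transcripts measured in transiently transfected HepG2 after 24 h exposure: RNA reverse-transcribed, PCR-amplified, fluorescently labelled, digested and resolved by capillary electrophoresis. Gain or loss relative to DMSO.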

[2] = ATG_M_61_CIS: Attagene CIS-FACTORIAL HepG2 Assay for M61 Transcription Factor (Internal Marker) (AID 2282937); settings: HepG2 Attagene CIS-FACTORIAL M61 internal marker reporter; actives raise or lower the signal
How it was run: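 Endogenous transcription factor activity in HepG2 is read through transiently transfected cis-element reporter units. After 24 h dosing, RNA undergoes reverse transcription, PCR and primer extension with 6-FAM before capillary electrophoresis; DMSO-referenced bidirectional fit.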

[3] = ATG_EGR_CIS: Attagene CIS-FACTORIAL HepG2 Assay for human Early Growth Response 1 (EGR1) (AID 2282938); settings: HepG2 Attagene CIS-FACTORIAL EGR reporter mRNA; actives raise or lower the signal
How it was run: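 Activity is taken as induction or loss of reporter mRNA versus DMSO, fitted bidirectionally. Transcripts from cis-regulated reporter units in transiently transfected HepG2 were measured after 24 h by RT-PCR with capillary electrophoresis.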

[4] = ATG_Ets_CIS: Attagene CIS-FACTORIAL HepG2 Assay for human Erythroblast Transformation Specific (ETS) (AID 2282941); settings: HepG2 ETS cis-reporter transcription, actives raise or lower the signal
How it was run: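 Cis-regulated reporter mRNA induction in HepG2 (transient transfection), 24 h exposure, RT-PCR plus capillary electrophoresis detection; DMSO serves as negative control and baseline.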

[5] = biological target: Hepatocyte nuclear factor 3-beta (Homo sapiens) (UniProt Q9Y261); test: ATG_FoxA2_CIS: Attagene CIS-FACTORIAL HepG2 Assay for human Forkhead box A2 (FOXA2) (AID 2282942); settings: HepG2 cis-reporter transcription factor activity, 24 h; actives raise or lower the signal
How it was run: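 Reporter transcript induction is measured by fluorescence after capillary electrophoresis of RT-PCR products from HepG2 cells exposed 24 h. Cis-regulated reporter units report endogenous factor activity; curves fitted both directions against DMSO.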

[6] = ATG_FoxO_CIS: Attagene CIS-FACTORIAL HepG2 Assay for human Forkhead box O (FoxO) (AID 2282943); settings: HepG2 Attagene cis-reporter, FoxO element, mRNA; actives raise or lower the signal
How it was run: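 HepG2, transient MRTU transfection (cis element, endogenous TFs). Dose 24 h. TriZol RNA → oligo(dT) RT → PCR → 6-FAM primer extension → HpaI cut → CE. Gain/loss vs DMSO.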

[7] = ATG_GATA_CIS: Attagene CIS-FACTORIAL HepG2 Assay for human GATA Binding Protein (AID 2282944); settings: HepG2 GATA cis-element reporter, Attagene multiplex mRNA; actives raise or lower the signal
How it was run: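 Transient MRTU transfection, HepG2, 24 h compound exposure. Total RNA → oligo(dT) RT → PCR → 6-FAM primer extension → HpaI cut → CE. Bidirectional fit vs DMSO.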

[8] = ATG_GLI_CIS: Attagene CIS-FACTORIAL HepG2 Assay for human Zinc Finger Protein GLI1 (AID 2282945); settings: HepG2, Attagene cis-factorial reporter mRNA, GLI element; actives raise or lower the signal
How it was run: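 Bidirectional curve fits relative to DMSO, using reporter mRNA levels from RT-PCR plus capillary electrophoresis. Cells were HepG2 transiently carrying cis-regulated reporter constructs, harvested 24 h after dosing.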

[9] = ATG_GRE_CIS: Attagene CIS-FACTORIAL HepG2 Assay for human Glucocorticoid Response Elements (GRE) (AID 2282947); settings: HepG2 GRE cis-reporter, Attagene multiplex mRNA; actives raise or lower the signal
How it was run: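 Reporter transcripts read by RT-PCR with capillary electrophoresis fluorescence after a 24 h chemical exposure of HepG2 cells transiently transfected with multiple cis-element reporter units. Gain or loss fitted against DMSO.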

[10] = ATG_ISRE_CIS: Attagene CIS-FACTORIAL HepG2 Assay for human Interferon Regulatory Factor 1 (IRF1) binding to an Interferon-Stimulated Response Element (ISRE) (AID 2282948); settings: HepG2 ISRE cis-reporter (Attagene), mRNA transcription readout; actives raise or lower the signal
How it was run: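 Multiplexed mRNA reporter readout in human liver HepG2 cells: cis-element-driven reporters transfected, compound added for 24 h, transcripts amplified, fluorescently labelled and sized by capillary electrophoresis; curve fitting bidirectional against DMSO.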

[11] = ATG_M_32_CIS: Attagene CIS-FACTORIAL HepG2 Assay for M32 Transcription Factor (Internal Marker) (AID 2282949); settings: HepG2 Attagene cis-factorial M32 reporter, mRNA; actives raise or lower the signal;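 also: background control marker of the multiplexed CIS panel rather than a real target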
How it was run: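 HepG2 transfectants (cis-regulated reporter transcription units) dosed 24 h. Reporter mRNA by RT-PCR plus CE, analysed as gain or loss relative to DMSO.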

[12] = ATG_M_06_CIS: Attagene CIS-FACTORIAL HepG2 Assay for M06 Transcription Factor (Internal Marker) (AID 2282950); settings: HepG2 Attagene CIS-FACTORIAL M06 internal marker reporter; actives raise or lower the signal
How it was run: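 Read-out is fluorescence of labelled reporter cDNA fragments resolved by capillary electrophoresis after RT-PCR. Cells: HepG2 carrying transfected cis-promoter reporter units, treated 24 h. Gain or loss of signal fitted relative to DMSO.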

[13] = biological target: Hypoxia-inducible factor 1-alpha (Homo sapiens) (UniProt Q16665); test: ATG_HIF1a_CIS: Attagene CIS-FACTORIAL HepG2 Assay for human Hypoxia Inducible Factor 1 (HIF1A) (AID 2282951); settings: HepG2 Attagene cis-factorial HIF1a reporter transcription; actives raise or lower the signal
How it was run: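 Fluorescence intensity of capillary-separated, 6-FAM-labelled reporter amplicons gives mRNA induction in HepG2 cells carrying transfected cis-promoter reporter units; cells exposed 24 h, responses fitted up or down from DMSO.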

[14] = biological target: Hepatocyte nuclear factor 6 (Homo sapiens) (UniProt Q9UBC0); test: ATG_HNF6_CIS: Attagene CIS-FACTORIAL HepG2 Assay for human Hepatocyte Nuclear Factor 6 (HNF6) (AID 2282952); settings: HepG2 Attagene cis-factorial HNF6 reporter transcription; actives raise or lower the signal
How it was run: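 Twenty-four-hour chemical treatment of reporter-transfected HepG2 cells precedes RNA isolation, DNase-treated reverse transcription and PCR of reporter sequences. Labelled fragments are sized by capillary electrophoresis and fitted bidirectionally versus DMSO.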

[15] = biological target: Heat shock factor protein 1 (Homo sapiens) (UniProt Q00613); test: ATG_HSE_CIS: Attagene CIS-FACTORIAL HepG2 Assay for human Heat Shock Transcription Factor 1 (HSE) (AID 2282953); settings: HepG2 HSE cis-reporter, Attagene RNA transcription; actives raise or lower the signal
How it was run: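 HepG2, transient MRTU transfection, cis-promoter reporters (endogenous TF activity). 24 h compound. RNA → oligo(dT) RT → PCR → 6-FAM primer extension → HpaI cut → CE. Bidirectional fit vs DMSO.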

[16] = ATG_MRE_CIS: Attagene CIS-FACTORIAL HepG2 Assay for human Metal Responsive Element (MRE) (AID 2282954); settings: HepG2 MRE cis-reporter transcription, Attagene multiplex; actives raise or lower the signal
How it was run: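 Endogenous MRE-dependent transcription read as reporter mRNA in transiently transfected human HepG2 cells at 24 h. RNA reverse-transcribed, PCR-amplified, labelled and resolved by capillary electrophoresis; gain or loss relative to DMSO.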

[17] = ATG_PBREM_CIS: Attagene CIS-FACTORIAL HepG2 Assay for human Phenobarbital-responsive Enhancer Module (PBREM) (AID 2282955); settings: HepG2 PBREM cis-reporter, Attagene multiplexed transcription; actives raise or lower the signal
How it was run: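 Cells were transfected with cis-element reporter units and treated for 24 h, after which RNA was extracted and reporter transcripts measured by RT-PCR and capillary electrophoresis.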

[18] = biological target: Paired box protein Pax-6 (Homo sapiens) (UniProt P26367); test: ATG_Pax6_CIS: Attagene CIS-FACTORIAL HepG2 Assay for human Paired Box 6 (PAX6) (AID 2282956); settings: HepG2 CIS-FACTORIAL PAX6 reporter transcription, RNA readout; actives raise or lower the signal
How it was run: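 Fluorescent RT-PCR products separated by capillary electrophoresis report PAX6-linked promoter mRNA in HepG2 cells 24 h post-dose. Curves fitted bidirectionally, DMSO as negative control.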

[19] = biological target: Bile acid receptor (Homo sapiens) (UniProt Q96RI1); test: ATG_IR1_CIS: Attagene CIS-FACTORIAL HepG2 Assay for human Nuclear Receptor Subfamily 1 Group H Member 4 (NR1H4), IR1 submotif (AID 2282946); settings: IR1 reporter transcription, actives raise or lower the signal
How it was run: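 HepG2 cells transiently transfected with multiplexed cis-element reporter units read endogenous transcription factor activity. After 24 h compound exposure, reporter mRNA was quantified by RT-PCR, fluorescent labelling, HpaI digestion and capillary electrophoresis; bidirectional fitting versus DMSO baseline.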

Measured: AC50

Hypoxia-inducible factor 1-alpha (Homo sapiens), sequence (Q16665 whole entry, looked up): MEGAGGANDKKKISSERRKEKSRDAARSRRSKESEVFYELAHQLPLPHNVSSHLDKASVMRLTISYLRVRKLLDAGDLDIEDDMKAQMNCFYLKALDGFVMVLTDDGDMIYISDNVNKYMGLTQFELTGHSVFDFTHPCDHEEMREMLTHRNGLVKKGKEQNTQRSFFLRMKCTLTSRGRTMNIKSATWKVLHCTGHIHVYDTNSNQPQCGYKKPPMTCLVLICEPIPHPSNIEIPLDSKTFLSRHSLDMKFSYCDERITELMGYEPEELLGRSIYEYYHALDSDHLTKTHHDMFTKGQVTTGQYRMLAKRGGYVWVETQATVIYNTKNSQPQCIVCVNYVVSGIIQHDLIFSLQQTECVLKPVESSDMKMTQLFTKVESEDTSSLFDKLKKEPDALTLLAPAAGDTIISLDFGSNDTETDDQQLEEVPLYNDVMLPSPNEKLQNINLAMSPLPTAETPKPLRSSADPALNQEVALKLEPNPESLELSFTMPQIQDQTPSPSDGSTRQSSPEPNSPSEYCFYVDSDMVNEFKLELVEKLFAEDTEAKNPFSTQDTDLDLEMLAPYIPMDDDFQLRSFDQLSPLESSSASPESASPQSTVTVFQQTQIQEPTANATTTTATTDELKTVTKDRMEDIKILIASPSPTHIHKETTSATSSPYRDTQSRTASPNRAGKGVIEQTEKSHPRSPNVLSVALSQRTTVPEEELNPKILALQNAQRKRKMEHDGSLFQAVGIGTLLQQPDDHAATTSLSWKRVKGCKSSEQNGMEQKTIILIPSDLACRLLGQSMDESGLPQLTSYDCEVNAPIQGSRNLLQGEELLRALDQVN
Paired box protein Pax-6 (Homo sapiens), sequence (P26367 whole entry, looked up): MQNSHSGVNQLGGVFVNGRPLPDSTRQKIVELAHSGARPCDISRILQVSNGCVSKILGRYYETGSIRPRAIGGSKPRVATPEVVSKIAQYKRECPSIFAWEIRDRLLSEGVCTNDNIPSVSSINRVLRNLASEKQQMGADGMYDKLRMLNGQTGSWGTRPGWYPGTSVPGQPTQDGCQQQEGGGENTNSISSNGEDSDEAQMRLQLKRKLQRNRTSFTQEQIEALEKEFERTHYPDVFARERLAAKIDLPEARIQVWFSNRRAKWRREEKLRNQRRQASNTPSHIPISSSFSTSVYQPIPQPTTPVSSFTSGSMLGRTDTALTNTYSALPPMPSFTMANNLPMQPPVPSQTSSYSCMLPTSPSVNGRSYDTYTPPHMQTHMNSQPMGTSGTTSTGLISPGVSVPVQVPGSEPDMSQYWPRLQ
Heat shock factor protein 1 (Homo sapiens), sequence (Q00613 whole entry, looked up): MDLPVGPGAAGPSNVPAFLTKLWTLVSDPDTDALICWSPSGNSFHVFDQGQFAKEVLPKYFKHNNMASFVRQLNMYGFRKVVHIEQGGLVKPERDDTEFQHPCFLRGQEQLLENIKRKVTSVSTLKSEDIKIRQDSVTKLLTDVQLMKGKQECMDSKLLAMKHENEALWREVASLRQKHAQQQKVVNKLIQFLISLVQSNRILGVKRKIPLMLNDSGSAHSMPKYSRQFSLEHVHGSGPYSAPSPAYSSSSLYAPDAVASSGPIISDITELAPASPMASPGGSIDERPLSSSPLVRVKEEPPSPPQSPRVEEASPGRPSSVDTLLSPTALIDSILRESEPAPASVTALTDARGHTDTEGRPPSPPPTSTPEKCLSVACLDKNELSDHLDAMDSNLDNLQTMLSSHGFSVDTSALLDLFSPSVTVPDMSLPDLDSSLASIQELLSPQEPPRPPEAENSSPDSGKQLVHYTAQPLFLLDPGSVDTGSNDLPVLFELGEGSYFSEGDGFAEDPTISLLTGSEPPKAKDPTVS
Hepatocyte nuclear factor 3-beta (Homo sapiens), sequence (Q9Y261 whole entry, looked up): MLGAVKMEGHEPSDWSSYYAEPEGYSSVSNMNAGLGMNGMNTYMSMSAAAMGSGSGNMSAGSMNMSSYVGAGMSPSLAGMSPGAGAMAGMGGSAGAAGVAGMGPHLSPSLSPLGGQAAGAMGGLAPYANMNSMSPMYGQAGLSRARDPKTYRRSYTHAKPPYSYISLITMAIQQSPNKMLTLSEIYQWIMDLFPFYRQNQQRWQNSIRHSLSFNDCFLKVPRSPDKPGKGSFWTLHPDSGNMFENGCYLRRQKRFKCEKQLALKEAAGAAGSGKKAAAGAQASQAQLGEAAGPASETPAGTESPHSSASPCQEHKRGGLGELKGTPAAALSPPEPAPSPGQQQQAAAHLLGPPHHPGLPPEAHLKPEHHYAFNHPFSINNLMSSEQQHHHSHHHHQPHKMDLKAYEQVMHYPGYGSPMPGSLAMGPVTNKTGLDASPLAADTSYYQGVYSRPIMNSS
Hepatocyte nuclear factor 6 (Homo sapiens), sequence (Q9UBC0 whole entry, looked up, the tested form may be a part): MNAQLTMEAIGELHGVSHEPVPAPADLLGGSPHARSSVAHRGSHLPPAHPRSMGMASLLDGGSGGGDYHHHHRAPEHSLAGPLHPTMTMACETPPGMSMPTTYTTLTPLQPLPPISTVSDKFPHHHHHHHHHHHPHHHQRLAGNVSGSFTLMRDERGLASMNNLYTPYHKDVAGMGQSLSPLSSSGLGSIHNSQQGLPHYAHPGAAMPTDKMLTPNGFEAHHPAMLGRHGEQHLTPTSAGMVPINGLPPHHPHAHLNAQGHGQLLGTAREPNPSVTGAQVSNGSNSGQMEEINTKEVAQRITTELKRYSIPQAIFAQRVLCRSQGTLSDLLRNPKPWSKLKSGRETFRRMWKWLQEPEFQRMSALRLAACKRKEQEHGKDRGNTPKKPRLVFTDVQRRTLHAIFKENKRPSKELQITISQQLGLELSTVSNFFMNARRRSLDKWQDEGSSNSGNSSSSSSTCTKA
Bile acid receptor (Homo sapiens), sequence (Q96RI1 whole entry, looked up): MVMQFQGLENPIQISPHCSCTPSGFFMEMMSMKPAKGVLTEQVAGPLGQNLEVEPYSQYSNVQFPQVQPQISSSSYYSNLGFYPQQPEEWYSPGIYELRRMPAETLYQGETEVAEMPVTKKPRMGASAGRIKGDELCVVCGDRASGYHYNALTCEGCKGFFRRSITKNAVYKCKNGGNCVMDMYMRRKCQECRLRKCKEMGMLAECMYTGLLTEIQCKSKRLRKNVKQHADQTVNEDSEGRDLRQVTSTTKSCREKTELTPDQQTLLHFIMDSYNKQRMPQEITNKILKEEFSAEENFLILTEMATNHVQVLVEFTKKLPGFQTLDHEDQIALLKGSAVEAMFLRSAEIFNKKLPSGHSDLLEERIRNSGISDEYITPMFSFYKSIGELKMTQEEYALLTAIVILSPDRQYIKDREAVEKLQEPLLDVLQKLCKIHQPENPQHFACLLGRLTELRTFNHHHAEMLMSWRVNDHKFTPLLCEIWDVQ

Oc1ccc2ccc3cccc4ccc1c2c34
active: [13] 0.00117 µM
not listed: [19]
inactive: all other assays above

CC(C)(O)c1cnn2c(-c3ccc(F)c(-c4c(F)cccc4C#N)c3)cnc2n1
active: [3] 2.13 µM | [13] 26.8 µM | [15] 25.8 µM | [16] 1.73 µM | [17] 0.785 µM
not listed: [6]
inactive: all other assays above

O=C(Oc1ccc(Br)cc1)N1CCN2CCC1CC2
not listed: [6] | [13] | [17] | [19]
inactive: all other assays above

c1ccc2c(c1)oc1ccccc12
not listed: [13] | [19]
inactive: all other assays above

CO[C@@H]1[C@H](OC(=O)NC(=O)CCl)CC[C@]2(CO2)[C@H]1[C@@]1(C)O[C@@H]1CC=C(C)C
active: [4] 47.8 µM
not listed: [6] | [19]
inactive: all other assays above

[As]#[In]
not listed: [19]
inactive: all other assays above

CCCCCOC(=O)c1ccccc1C(=O)OCCCCC
active: [16] 151 µM
not listed: [19]
inactive: all other assays above
